Among the data in PubChem BioAssay AID932 (The Scripps Research Institute Molecular Screening Center, 2007) are activation (% of control) values, retold here.

Each structure is given as a SMILES string. The campaign covered roughly 200,000 compounds. About 5,100 (2.5%) were called active.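 How the source made its calls: active means activation above the screen-wide mean activation plus 3 SD (cut at about 130% in these data); inactive means the rest.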 Shown is part of a subset that was picked to be rich in actives.

The assay can be described thus: STAT1 signaling activators, primary screen, cell-based, HTS, luciferase reporter (AID 932).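 Further: raw ratio to IFN-gamma control signal so 100% means no change and 0% no light.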 As to conditions: NIH 3T3 STAT1-luciferase reporter, IFN-gamma, luminescence; at 5.5 µM; hits give high values; 100% = IFN-gamma alone, no compound. A general note: A reporter such as luciferase makes a cellular process visible.
With `CCN1CCc2nc(NC(=O)c3cc(F)c(F)cc3Cl)sc2C1`, the activation (% of control) is 111% (inactive).
In the case of `C/C(=N\OC(=O)c1ccccc1)c1c(C)nc2cc(C)ccn12`, the activation (% of control) was 99.5% (inactive).
In the case of `Cc1ccoc1C(=O)Nc1cccc(Oc2ccccc2)c1`, the activation (% of control) is 137% (active).
Take `CSCCC(=O)N1CCCC(CNC(=O)c2ccccc2Cl)C1` (configuration not stated): the activation (% of control) was 96.7% (inactive).
`O=C(c1cc(-c2ccccc2O)on1)N1CCCC1`: the activation (% of control) is 108% (inactive).
For the compound `Cc1ccccc1NC(=O)NC1(C(=O)N2CCCC2)CCCCC1`, the activation (% of control) was 99% (inactive).
`CCN(CCn1cccn1)C(=O)CC1C(=O)NCCN1Cc1cccc(OC)c1OC` (configuration not stated): the activation (% of control) was 96.3% (inactive).
For the compound `O=C(Nc1ccc(NC(=O)c2cccs2)cn1)c1ccco1`, the activation (% of control) is 142% (active).
To `O=C(/C=C/NCc1ccc(F)cc1)c1ccccc1` belongs 117% (inactive); to `Cc1ccccc1OCC(O)CN1CCN(c2ccccn2)CC1` (configuration not stated), 104% (inactive); to `Cn1c(SCC(=O)NC2CCCCC2)nnc1-c1ccc(N)cc1`, 101% (inactive).
Turning to `CC(C)CC(=O)N/C(N)=N/c1nc2ccccc2s1`, the activation (% of control) is 123% (inactive).
`COc1ccc(C(=O)Nc2ccc(S(=O)(=O)Nc3onc(C)c3C)cc2)cc1OC`: the activation (% of control) was 104% (inactive).
On to `CCC(=O)Oc1cccc(C(=O)Nc2ccc(-c3nnc(-c4ccco4)o3)cc2)c1`, for which the activation (% of control) is 104% (inactive).
Consider `CCn1cc(CN2CCCC(CNS(=O)(=O)Cc3ccccc3)C2)cn1` (configuration not stated), for which the activation (% of control) was 89.7% (inactive).
Regarding `O=C(C(=O)N1CCc2ccccc2C1)c1c[nH]c2ccccc12`, the activation (% of control) was 105% (inactive).
In the case of `Cc1cccc(-n2c(C)cc(/C=N\NC(=O)c3cccs3)c2C)c1`, the activation (% of control) was 140% (active).
Take `CC(=O)c1cccc(CN2CCC(CO)(Cc3ccccc3)CC2)c1`: the activation (% of control) is 96% (inactive).
As to `Cc1ccc(N/C=C/C(=O)c2ccccc2)cc1C`, the activation (% of control) was 142% (active).
`O=C(Nc1ccccc1Cl)c1ccc2nsnc2c1`: the activation (% of control) was 133% (active).
`O=C(Nc1ccccc1)c1cccnc1Nc1ccccc1`: the activation (% of control) was 99.2% (inactive).
To `N#CC(=C1SC=CS1)c1nc(-c2ccccc2)cs1` belongs 133% (active).
Regarding `COC(=O)C1=CN(Cc2ccc(OC)c(OC)c2)C=C(C(=O)OC)C1c1cccs1`, the activation (% of control) was 45.2% (inactive).
With `CN(C)S(=O)(=O)N1CCN(c2ccc([N+](=O)[O-])cc2)CC1`, the activation (% of control) is 110% (inactive).
Regarding `CCc1nnc(NC(=O)Cc2cccs2)s1`, the activation (% of control) was 98.1% (inactive).
To `CCOc1cccc(C(=O)Nc2cccnc2)c1` belongs 101% (inactive); to `CC(C)(C)NS(=O)(=O)c1ccc(NC(=O)NC2CCCCC2)cc1`, 103% (inactive).
For `COc1ccc(-c2csc(Nc3ccc(O)cc3)n2)cc1` the value was 110% (inactive); for `CCCc1c(C)nc2c(Br)cccc2c1Cl`, 97.5% (inactive); for `COc1ccc(N=C2SC(C(=O)Nc3ccc(F)cc3)CC(=O)N2C)cc1` (configuration not stated), 88.3% (inactive).
To `Cc1nn(-c2ccc([N+](=O)[O-])cc2)c(N)c1-c1ccccc1` belongs 164% (active); to `CCOC(=O)c1ccc[n+](CC(=O)Nc2ccccc2OC(F)F)c1`, 98.5% (inactive); to `CCNC(=S)NNC(=O)C1CCN(Cc2ccccc2)CC1`, 90.4% (inactive).
For the compound `COc1ccc(OC)c2[nH]c(=O)c(CCNC(=O)C(=O)c3c[nH]c4ccccc34)cc12`, the activation (% of control) is 95.3% (inactive).
Consider `Cc1cc2nc(-c3ccc(NC(=O)c4cccnc4)cc3)oc2cc1C`, for which the activation (% of control) was 137% (active).
For the compound `CC(=O)Nc1ccc(NC(=O)COc2ncnc3ccccc23)cc1`, the activation (% of control) is 93.2% (inactive).
To `COc1ccc(C(C(=O)NC2CCCCC2)N(C(=O)Cc2c[nH]c3ccccc23)c2ccccc2)cc1OC` (configuration not stated) belongs 105% (inactive).
`N#Cc1ccccc1NC(=O)COc1c(Br)cc(Br)c2cccnc12`: the activation (% of control) was 77.3% (inactive).
For `COc1cccc(/C=N/NC(=O)C(=O)N2CCCC2)c1`, the activation (% of control) was 99% (inactive).
For `COc1ccc(C(=O)NC2CCN(C(=S)NCCc3ccccc3)CC2)cc1`, the activation (% of control) is 91.9% (inactive).
For `c1ccc2c(c1)CSc1sccc1C2=C1CCNCC1` the value was 98.4% (inactive); for `CN(C)c1ccc(/C=N/NC(=O)c2ccc(Cn3cc(Br)cn3)o2)cc1`, 135% (active).
To `CN(C)CCn1c(=S)[nH]c2ccc(Cl)cc2c1=O` belongs 95.1% (inactive).
In the case of `O=C(NC1CCCC1)c1ccc(Br)s1`, the activation (% of control) was 108% (inactive).
Regarding `Cc1cccc(NC(=O)Nc2ccc3c(c2)OCO3)n1`, the activation (% of control) was 168% (active).
`Cc1ccc(NC(=O)CC2C(=O)N(Cc3ccccc3)C(=S)N2NC(=O)c2cccc(F)c2)c(C)c1` (configuration not stated): the activation (% of control) was 103% (inactive).
With `CCOc1ccc(CCN2C(=O)c3cccnc3C2=O)cc1OCC`, the activation (% of control) is 96.9% (inactive).
Regarding `Cc1ccc(C(=O)OCc2nc(N)nc(Nc3ccccc3C)n2)cc1`, the activation (% of control) is 96.8% (inactive).
For the compound `Cc1ccc(S(=O)(=O)NCCN2CCOCC2)cc1C`, the activation (% of control) was 96.1% (inactive).
For the compound `CCc1c(C)sc(NC(=O)/C=C/c2ccc3c(c2)OCO3)c1C(=O)OC`, the activation (% of control) is 96.1% (inactive).
For `CN(C(=O)c1ccccn1)c1nnc(-c2ccccn2)s1`, the activation (% of control) was 142% (active).
With `O=C(Nc1ccn(Cc2ccc(F)cc2)n1)c1ccncc1`, the activation (% of control) is 94.9% (inactive).
Regarding `Cc1nccc(-c2ccc(-n3c(C)ccc3C)cc2)n1`, the activation (% of control) is 101% (inactive).
Regarding `O=C(CC1CCCCC1)NCc1ccco1`, the activation (% of control) is 108% (inactive).
To `C=C(C)C(=O)Nc1cccc(C(C)=O)c1` belongs 102% (inactive).
Regarding `CC(=O)Nc1cccc(-c2csc(Nc3cccc(C)n3)n2)c1`, the activation (% of control) was 175% (active).
For `CCOc1ccc2nc(C(=O)N3CCCC(C)C3)sc2c1` (configuration not stated), the activation (% of control) was 153% (active).
As to `Cc1cc(C)cc(N(CC(=O)NCCSCc2ccco2)S(C)(=O)=O)c1`, the activation (% of control) was 102% (inactive).
As to `CCCc1nc2ccccc2c(C(=O)OCC(=O)c2ccc3c(c2)NC(=O)CO3)c1CC`, the activation (% of control) is 100% (inactive).
Take `C/C(=C\C(=O)c1ccc(Br)cc1)N1CCCCC1`: the activation (% of control) is 105% (inactive).
As for `Cc1nn(Cc2ccc(Cl)cc2)c(Cl)c1/C=N/NC(=O)c1cccnc1`, the activation (% of control) is 94.4% (inactive).
Take `O=C(NC(CC(=O)N1CCN(c2ccccc2)CC1)c1ccccc1)c1ccccc1Cl` (configuration not stated): the activation (% of control) is 95% (inactive).
